From PubChem BioAssay
KinaseGlo FLuc = counter-screen: inhibitors of Kinase-Glo firefly luciferase | Q27757 | Kinase-Glo luciferase, ATP luminescence, 8 min | Potency, µM (titrated, usually from 38.3 µM), for the others: at the top dose activity change, negative = inhibition, hits mostly inhibitors | actives 0.28% (n = 200,000); also: % is scaled to controls: 0 for no effect and ±100 for the full control effect; nearly all actives have a fitted effect of over 60% in size
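Compounds were added to a substrate mix at pH 7.2 (50 mM imidazole, 10 uM ATP, within the enzyme's linear range), followed by Kinase-Glo detection reagent; luminescence was measured after 8 minutes at ambient temperature.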
SMN2 splice enh = enhancers of SMN2 splice variant expression; HEK293 SMN2-luciferase splicing reporter, luminescence, 30-36 h; Potency, µM (highest dose often 46.1 µM), inactives show at the highest dose activity change, positive = activation, most hits filed as activators; actives 2.8% (n = 210,000); also: % of control where 0% means no effect; nearly all actives have a fitted effect of over 55% in size
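HEK293 cells carry an SMN2 minigene-luciferase reporter in which exon 7 inclusion puts luciferase in frame. Cells were seeded at 2000 cells/well, attached for 10-12 hours, then exposed to compounds for 30-36 hours at 37C before ONE-Glo luminescence.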
ELG1 genotox = induces genotoxicity in HEK293T cells with luciferase-tagged ELG1 | HEK293T ELG1-luciferase reporter, luminescence, 16 h | Potency, µM (titrated, usually from 46 µM), without a hit: top-dose activity change, positive = activation, usual class: activators | actives 1.3% (n = 330,000); also: % of control where 0% means no effect; nearly all actives have a fitted effect of over 60% in size
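Step 1: seed 2,000 HEK293T ELG1-luciferase cells per well. Step 2: add compound or DMSO, incubate 16 hr at 37 °C. Step 3: ONE-Glo, 30 min at room temperature, read luminescence.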
NPC1 prom act = activates the NPC1 promoter. Huh7 NPC1 promoter luciferase reporter, 24 h. Potency, µM (doses to about 9.22 µM), for inactives: at the top dose activation, actives largely listed as activators. actives 2.4% (n = 320,000); also: % of control where 0% means no effect; nearly all actives have a fitted effect of over 60% in size
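Luciferase expression driven by the NPC1 promoter was measured in stably transfected Huh7 cells after a 24 h compound incubation, using a luciferase reagent and a luminescence read.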
FLuc counter = counter-screen for miR-21 project: firefly luciferase inhibitors or activators; actives 6.9% (n = 360,000); Potency, µM (highest dose often 57.5 µM), inactives show at the top dose activity change, negative = inhibition, usual class: inhibitors; purified FLuc, Km substrates, luminescence inhibition; P08659;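 also: plate controls were vehicle for no effect and reference inhibitor for full effect; nearly all actives have a fitted effect of over 55% in size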
Target sequence (P08659 whole entry, looked up): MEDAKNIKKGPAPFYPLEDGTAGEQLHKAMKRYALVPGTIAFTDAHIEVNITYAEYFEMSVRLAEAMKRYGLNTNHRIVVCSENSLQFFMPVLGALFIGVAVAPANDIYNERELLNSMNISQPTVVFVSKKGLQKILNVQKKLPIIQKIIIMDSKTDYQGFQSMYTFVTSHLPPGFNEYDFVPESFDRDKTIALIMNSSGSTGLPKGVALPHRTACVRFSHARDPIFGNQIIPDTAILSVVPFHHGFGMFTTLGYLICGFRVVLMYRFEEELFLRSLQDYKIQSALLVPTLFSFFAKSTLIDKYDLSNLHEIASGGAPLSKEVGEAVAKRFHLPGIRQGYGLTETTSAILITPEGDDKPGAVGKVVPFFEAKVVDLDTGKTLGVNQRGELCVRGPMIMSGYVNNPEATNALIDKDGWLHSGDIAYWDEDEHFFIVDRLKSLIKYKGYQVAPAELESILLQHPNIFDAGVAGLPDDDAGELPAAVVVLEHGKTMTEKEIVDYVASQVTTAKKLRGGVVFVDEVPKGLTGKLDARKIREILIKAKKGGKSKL
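Purified P. pyralis luciferase (10nM final) with 10uM D-luciferin and 10uM ATP (Km levels) in 50mM Tris acetate pH 7.5, 10mM Mg acetate, 0.01% Tween-20, 0.05% BSA; qHTS 6-point titration, ~60 µM downward; luminescence read.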
Rab9 prom act = activates the Rab9 promoter; Huh7 Rab9 promoter-luciferase reporter, luminescence, 24 h; Potency, µM (doses to about 9.22 µM), for the others: at the highest dose activation, negative = inhibition, usual class: activators; actives 2.8% (n = 320,000); AID 485297; also: % of control where 0% means no effect; nearly all actives have a fitted effect of over 60% in size
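Luminescence read-out: Huh7 cells stably expressing Rab9-luciferase, treated 24 h with compound at 37 °C, then lysed with luciferase reagent for 10 min at ambient before reading.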
The depositor's hits bear a star; ? = inconclusive; · = no result given; [ ] = another dose, or the depositor's remark. Compounds with a hit are over-represented: about 7.5% of the library has one in this group of screens. Calls follow the shape of the dose curve; as a rule, active = well fitted curve in the direction sought with a large enough effect; inconclusive = small, poorly fitted or top-dose-only effect, or another doubt; inactive = no such curve, though single readings can be large; an effect the other way counts as inactive or inconclusive. Potency is read from the fitted curve at half-maximal effect.

SMILES	KinaseGlo FLuc	SMN2 splice enh	ELG1 genotox	NPC1 prom act	FLuc counter	Rab9 prom act
O=C(N/N=C/c1ccccn1)NC12CC3CC(CC(C3)C1)C2	·	·	4%	?	17µM*	?
CC1(C)O[C@H]2[C@@H](O1)[C@@H](C(=O)Nc1cc(F)ccc1F)O[C@@H]1OC(C)(C)O[C@@H]12	·	7%	·	·	2%	·
Cc1cccc(N2CCN(C(=O)CCC(=O)NNc3nc4ccccc4c4nc(C)nn34)CC2C)c1 (stereo not drawn)	·	-18%	·	·	-14%	·
O=C1OC(c2ccc(Cl)cc2)=C/C1=C/c1cccnc1	·	·	-3%	0%	-14%	8%
O=C(Cc1c(F)cccc1Cl)N/N=C/c1cccnc1	·	·	4%	-4%	-1%	8%
Cc1ccc(NC(=O)c2noc3c2CCCCC3)cc1C	-7%	7.9µM*	?	0.4µM*	1.1µM*	0.63µM*
C(=N\Nc1nc2ccccc2[nH]1)/C1CCCCC1	-6%	2%	?	1%	3.4µM*	15%
O=C(Nc1ccc(N2CCCCC2)c(Cl)c1)c1ccc2c(c1)OCCO2	-3%	-61%	?	24%	5.4µM*	28%
COc1cc(OC)c(Nc2c3c(nc4nc(-c5cccs5)nn24)CCCC3)cc1Cl	·	·	·	·	24µM*	·
CS(=O)(=O)c1ccc2nc(NC(=O)c3ccc(=O)[nH]c3)sc2c1	·	·	6%	-7%	6.7µM*	7%
CCOc1ccc(-c2cccc(NS(=O)(=O)c3ccccc3[N+](=O)[O-])c2)nn1	·	·	-1%	13%	3%	1%
O=C1CCC(=O)N1CCSC(=S)N1CCSCC1	·	·	12%	12%	-14%	18%
O=C(Nc1nccs1)c1cc(Cl)nc2ccccc12	·	·	-4%	-4%	-4%	1%
O=C(NNc1c(Cl)cc(Cl)cc1Cl)c1cccc([N+](=O)[O-])c1	-1%	-12%	-1%	0%	4%	-8%
O=C(NC(=S)Nc1ccc(N2CCOCC2)cc1)c1cccc(Cl)c1	0%	-8%	-2%	1%	-10%	2%
C=CCNC(=O)c1ccc(-c2cccc([N+](=O)[O-])c2)o1	0%	22µM*	?	?	?	?
Cc1csc(NC(=O)C2CCCC2)n1	-1%	28%	?	18%	-25%	23%
Cc1ccc(N=Cc2cc(C)n(C3CCCC3)c2C)cc1	1%	11%	0%	6%	11µM*	-6%
Cc1nn(-c2ccccc2)c(N)c1Sc1cccc([N+](=O)[O-])c1	-2%	-32%	-1%	-2%	-2%	-5%
NC(=S)n1[nH]c(-c2ccc([N+](=O)[O-])cc2)c(N=Nc2ccc(Cl)cc2)c1=O	3%	-47%	-10%	-40%	-13%	-53%
O=C1c2ccccc2C(=O)N1c1ccc(Cc2ccc(N3C(=O)c4ccccc4C3=O)cc2)cc1	-1%[7.66 µM]	4%[9.22 µM]	·	·	·	·
CCN(CC)S(=O)(=O)c1cc(C(=O)OCC(=O)Nc2ccc(-c3nc4ccc(C)cc4s3)cc2)ccc1F	1%	1.6µM*	10µM*	0.4µM*	5.4µM*	0.32µM*
CC1Cc2cc(/C(O)=C3/C(=O)C(=O)N(CCCN4CCOCC4)C3c3ccc(C(C)C)cc3)ccc2O1 (stereo not drawn)	·	·	1%	-2%	1%	-5%
COc1ccc2cc(C(C)=O)c(=O)oc2c1	-4%	5%	1%	-2%	-3%	-5%
CC(=O)Nc1nnc(SCC(=O)NC2CCCC2)s1	·	·	-10%	-5%	2%	0%
O=C(NCc1nnc2c(C(F)(F)F)cc(Cl)cn12)c1ccco1	·	·	1%	2%	3%	-1%
O=C(N1CCOCC1)N1CCN(c2nc(-c3ccc(F)cc3)cs2)CC1	-2%	0%	-2%	0%	11µM*	1%
CCOc1ccc(CCNC(=O)Cn2cccc2C(=O)c2ccccc2C)cc1OCC	1%	-9%[1.84 µM]	-2%	-1%	5%	1%
CCn1c(C)cc(C(=O)CN2C(=O)c3ccccc3S2(=O)=O)c1C	·	·	1%	?	·	?
